Assay results published in PubChem BioAssay (NCATS).
Records with an inconclusive call do not appear. Activity calls are given as the source filed them. Calls come from the whole dose curve.

biological target: Thyroid hormone receptor beta (Homo sapiens) (UniProt P10828); assay: qHTS assay for small molecule agonists of thyroid hormone receptor beta signaling (AID 588545); details: TR-UAS-bla GripTite HEK 293, beta-lactamase ratio, agonist mode, 18 h; series mostly up to 76.7 µM; activation: at the top concentration
Sequence (P10828 whole entry, looked up): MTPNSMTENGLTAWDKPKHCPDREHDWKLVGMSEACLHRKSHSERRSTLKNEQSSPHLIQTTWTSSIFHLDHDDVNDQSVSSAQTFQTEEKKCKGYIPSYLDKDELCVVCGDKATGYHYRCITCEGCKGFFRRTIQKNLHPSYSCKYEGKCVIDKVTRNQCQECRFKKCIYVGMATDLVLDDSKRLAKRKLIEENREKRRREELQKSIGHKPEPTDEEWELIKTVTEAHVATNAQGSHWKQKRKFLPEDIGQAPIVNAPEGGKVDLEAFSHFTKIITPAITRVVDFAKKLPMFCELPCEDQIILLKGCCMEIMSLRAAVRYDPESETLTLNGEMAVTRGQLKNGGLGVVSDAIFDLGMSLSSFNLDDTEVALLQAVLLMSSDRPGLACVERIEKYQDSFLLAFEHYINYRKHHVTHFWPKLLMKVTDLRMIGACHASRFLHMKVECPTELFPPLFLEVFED
Description: NIH Chemical Genomics Center [NCGC]
U.S. Environmental Protection Agency [EPA]
National Institutes of Environmental Health Sciences [NIEHS]
National Toxicology Program [NTP]
Thyroid hormone receptor (TR) belongs to nuclear hormone receptor superfamily. There are two subtypes for TR: TR-alpha and TR-beta. TR-beta plays a major role in regulating plasma cholesterol levels and it mediates the biological activities of thyroid hormone. Screening environmental chemicals on TR-beta signaling will provide important information for the mechanism of compound action.
NCGC Assay Protocol Summary
Using a beta-lactamase reporter-gene under control of the TR response element, a cell-based assay [GeneBLAzer TR-UAS-bla-GripTite assay developed by Invitrogen] was used to measure TR-beta signaling in agonist mode. TR-UAS-bla-GripTite HEK 293 cells were used with assay medium containing 2% charcoal/dextran FBS, 0.1 mM NEAA and 1 mM sodium pyruvate. The assay was performed in clear bottom black Greiner 1536-well plates. T3 was used as a positive control in the screen. Library compounds were measured for their ability to stimulate the reporter gene activity. Compounds were screened in a titration series in 1536-well format. The fluorescence intensity (405 nm excitation, 460/530 nm emission) was measured using an EnVision plate reader. Data was normalized relative to T3 control (10 nM, 100%), and DMSO only wells (basal, 0%). Concentration-response titration points for each compound were fitted to the Hill equation yielding concentrations of half-maximal stimulation (EC50) and maximal response (efficacy) values.
qHTS protocol for TR-beta beta-lactamase assay in agonist mode
[Step] [Parameter] [Value] [Description]
1. Reagent; 6 uL; 2500 cells/well
2. Incubation; 37 C for 4 hrs
- Dose response; start 3.8 uM, 1:3 dilutions, duplicates in first column
- Two columns of each 10 and 0.4 nM (finals) concentrations.
5. Incubation; 37 C for 18 hrs
6. Detection reagent; 1 uL of CCF4-dye
7. Incubation; RT for 2 hrs
8. Detection; Fluorescence; Envision plate reader

| SMILES | activation | Potency |
| --- | --- | --- |
| CC1(C)CC(NCCCCCCNC2CC(C)(C)NC(C)(C)C2)CC(C)(C)N1 | -7.51% (inactive) | – |
| CCCCC(CC)C(=O)OCCOCCOCCOC(=O)C(CC)CCCC (stereo not given) | -1.28% (inactive) | – |
| CCc1cccc(C)c1N(C(=O)CS(=O)(=O)O)[C@@H](C)COC | -8.26% (inactive) | – |
| Brc1ccc(Br)c(Br)c1 | 4.07% (inactive) | – |
| COC(=O)c1ccccc1S(=O)(=O)NC(=O)Nc1nc(OC(F)F)cc(OC(F)F)n1 | -1.1% (inactive) | – |
| CCNc1nc(N)nc(Cl)n1 | – | inactive |
| Nc1cc(Cl)c(O)c(Cl)c1 | -5.86% (inactive) | – |
| COC(=O)c1ccc(I)cc1S(=O)(=O)NC(=O)Nc1nc(C)nc(OC)n1 | 6.25% (inactive) | – |
| CC(Cl)(Cl)C(=O)OCCOc1cc(Cl)c(Cl)cc1Cl | -8.81% (inactive) | – |
| Cc1ccc(C(=O)c2ccccc2)cc1 | -3.81% (inactive) | – |
| O=c1[nH]sc2ccccc12 | -4.13% (inactive) | – |
| CC(C)c1ccc2cc(C(C)C)ccc2c1 | -7.33% (inactive) | – |
| C[Si](C)(Cl)[Si](C)(C)Cl | 1.83% (inactive) | – |
| CCC(O)OCCCOC (stereo not given) | -2.48% (inactive) | – |
| C1=C/CC/C=C/CC/C=C/CC/1 | -5.74% (inactive) | – |
| Cc1c(Cl)cccc1Cl | -2.2% (inactive) | – |
| CC(=O)c1c(C)c([N+](=O)[O-])c(C(C)(C)C)c([N+](=O)[O-])c1C | -2.95% (inactive) | – |
| CC(C)O.CC(C)O.CC(C)O.CC(C)O.[Ti] | -2.67% (inactive) | – |
| Cc1ccc(N=Nc2c(O)ccc3ccccc23)c([N+](=O)[O-])c1 | 2.4% (inactive) | – |
| CC(C)CCCCOC(=O)c1ccccc1C(=O)OCCCCC(C)C | -1.49% (inactive) | – |

| SMILES | activation | Potency |
| --- | --- | --- |
| CCCCCCCCCCCCCc1ccccc1 | -4.15% (inactive) | – |
| COC(=O)c1cccc(C(=O)OC)c1 | -5.13% (inactive) | – |
| O=c1n(CCO)c(=O)n(CCO)c(=O)n1CCO | 6.37% (inactive) | – |
| CCOCCOCCOCCO | -4.62% (inactive) | – |
| CN(C)Cc1cc(CN(C)C)c(O)c(CN(C)C)c1 | 4.17% (inactive) | – |
| CCCCC(CC)CN1C(=O)C2C3C=CC(C3)C2C1=O (stereo not given) | 7.25% (inactive) | – |
| O=C(O)CCCCCCCCCCC(=O)O | -4.84% (inactive) | – |
| CC(C)c1cccc(C(C)C)c1 | -6.27% (inactive) | – |
| CCCCCCC(O)CCCCCCCCCCC(=O)OC (stereo not given) | -8.63% (inactive) | – |
| CCCCC(CC)COC(C)=O (stereo not given) | -0.672% (inactive) | – |
| CCCCCCCCCCCCN | -6.27% (inactive) | – |
| OCCOCCOCCOCCOCCO | -6.96% (inactive) | – |
| C=CCCCCCCCCC=O | -9.36% (inactive) | – |
| CCCCCCCCCCCCCCC(=O)OC | -5.45% (inactive) | – |
| CCCCCCC(C)(C)S | 2% (inactive) | – |
| Nc1c(N=Nc2ccc(S(=O)(=O)CCOS(=O)(=O)O)cc2)c(S(=O)(=O)O)cc2cc(S(=O)(=O)O)c(N=Nc3ccc(S(=O)(=O)CCOS(=O)(=O)O)cc3)c(O)c12 | -5.68% (inactive) | – |
| C=C(C)C(=O)OCCOC(=O)C(=C)C | -3.5% (inactive) | – |
| CCCCCOC(=O)COc1cc(N2C(=O)C3=C(CCCC3)C2=O)c(F)cc1Cl | 4.74% (inactive) | – |
| CCCCCCCC/C=C\CCCCCCCC(=O)OC | -2.18% (inactive) | – |
| Fc1ccc(Br)cc1 | -4.4% (inactive) | – |
